Results filed as inconclusive are left out. Values without a mark were called inactive. Activity calls are given as the source filed them. The call rests on the fitted dose curve; in most records, active means well fitted curve in the direction sought with a large enough effect in the repeat runs; inconclusive means weak or mixed curves; inactive means no such curve, though single readings can be large; an effect the other way counts as inactive or inconclusive.
On the % scale 0 is the no-effect control and ±100 the full control effect.

One experiment concerns the target Nuclear receptor subfamily 1 group I member 2 (Homo sapiens) (UniProt O75469). Nature of the experiment: Human pregnane X receptor (PXR) small molecule agonists, qHTS assay (AID 1346982). Further: nearly all actives have a fitted effect of over 35% in size. Further: potency means the concentration at half of the fitted maximal effect. Particulars: PXR-Luc HepG2, CYP3A4 luciferase reporter, 24 h; series mostly up to 92.4 µM; activation: at the top concentration. The method in brief: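 PXR-Luc HepG2 reporter cells (CYP3A4-driven luciferase) in 5% charcoal-stripped FBS medium, plated 5 h before compound addition, then treated 24 h at 37C. Luciferase read by ONE-Glo luminescence after 30 min at room temperature.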
For orientation: qHTS replaces the single test concentration by a dilution series.
Take `CN1CCC(=C2c3ccccc3CC(=O)c3sccc32)CC1`: the “activation” value is -1.14% [at 42.5 µM].

On to `OC[C@]1(O)OC[C@@H](O)[C@H](O)[C@@H]1O`, for which the Potency entry was “inactive”.

With `CCCCC/C=C\CCC=O`, the “activation” value is 1.91%.

Consider `COC(=O)CCSCCC(=O)OC`, for which the “activation” value was 6.91%.

Turning to `CC(=O)c1ccccc1O`, the “activation” value was -22.1%.

In the case of `CC(NC(CCc1ccccc1)C(=O)O)C(=O)N1C(=O)N(C)CC1C(=O)O` (stereo not drawn), the “activation” value was -5.15% [at 42.5 µM].

As to `NC(=O)c1ccc(N)cc1`, the “activation” value was 1.47%.

Turning to `CC(C)OC(=O)c1ccccc1`, the “activation” value was 15.2%.

Turning to `Nc1c2c(nc3ccccc13)CCCC2O` (stereo not drawn), the “activation” value is -23% [at 42.5 µM].

For the compound `CCCCCCCCCCCCCCCCC`, the “activation” value is 5.49%.

As to `COC(=O)CC(C)=O`, the “activation” value was -0.682%.

Take `COc1ccc2c(c1)c(CC(=O)OCC(=O)O)c(C)n2C(=O)c1ccc(Cl)cc1`: the “activation” value was -5.08% [at 42.5 µM].

As for `O=C(O)c1ccccc1OP(=O)(O)O`, the “activation” value is -0.861% [at 42.5 µM].

For `CCOC(C)(C)C`, the “activation” value was 3.93%.

In the case of `Nc1nc2c(ncn2COC(CO)CO)c(=O)[nH]1`, the “activation” value was -1.2% [at 42.5 µM].

With `CCCCCCCCCCCCCC=O`, the activation was -0.115% [at 8.39 µM].

For the compound `c1cnc(N2CCN(Cc3ccc4c(c3)OCO4)CC2)nc1`, the “activation” value is 0.414% [at 42.5 µM].

As to `CC/C=C\CC/C=C/C(OCC)OCC`, the Potency was 24.3 µM (active).

For the compound `CCC(=O)OC(C)c1ccccc1` (stereo not drawn), the “activation” value was 5.71%.

For `COc1c(N2C[C@@H]3CCCN[C@@H]3C2)c(F)cc2c(=O)c(C(=O)O)cn(C3CC3)c12`, the “activation” value was -9.43% [at 42.5 µM].

With `O=S(O)CO`, the “activation” value was 7.12%.

In the case of `O=c1n(CCO)c(=O)n(CCO)c(=O)n1CCO`, the “activation” value was 1.21%.

Consider `CCCCOCCOCCOCCCC`, for which the “activation” value is -4.2%.

In the case of `CO[C@]12C[C@@H](COC(=O)c3cncc(Br)c3)CN(C)[C@@H]1Cc1cn(C)c3cccc2c13`, the “activation” value was 3.27% [at 42.5 µM].

As for `CCc1ccc(O)c(OC)c1`, the “activation” value was 1.02%.

Regarding `CCCCCCCCS(=O)(=O)Cl`, the “activation” value is 16.6%.

`CCO[Si](CCC1CCC2OC2C1)(OCC)OCC` (stereo not drawn): the “activation” value is 7.91%.

Take `NC(=O)c1ccc([N+](=O)[O-])cc1`: the “activation” value is 2%.

For `CS(=O)(=O)O`, the “activation” value was 1.8%.

With `O=C(O)CCCc1ccccc1`, the “activation” value is -3.85% [at 42.5 µM].

For the compound `O=Cc1cccc([N+](=O)[O-])c1`, the “activation” value was -0.183%.

Regarding `N=c1nc(N2CCCCC2)cc(N)n1O`, the “activation” value was -9.18% [at 42.5 µM].

The target in a further experiment is Nuclear receptor subfamily 1 group I member 2 (Rattus norvegicus) (UniProt Q9R1A7). Nature of the experiment: Rat pregnane X receptor (rPXR) activation by small molecules, qHTS assay (AID 1346983). Further: nearly all actives have a fitted effect of over 20% in size. Particulars: rPXR luciferase reporter cells, One-Glo luminescence, 24 h; stronger effect = higher value. In a few lines: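 Cell-based rPXR activation assay: rPXR cells, 2,000 per well, rested 5hr at 37 C, then exposed to compounds in DMSO for 24 hr at 37 C. Luciferase activity read by One-Glo luminescence after 30 min at room temperature.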
Sequence of Nuclear receptor subfamily 1 group I member 2 (Rattus norvegicus) (Q9R1A7 whole entry, looked up): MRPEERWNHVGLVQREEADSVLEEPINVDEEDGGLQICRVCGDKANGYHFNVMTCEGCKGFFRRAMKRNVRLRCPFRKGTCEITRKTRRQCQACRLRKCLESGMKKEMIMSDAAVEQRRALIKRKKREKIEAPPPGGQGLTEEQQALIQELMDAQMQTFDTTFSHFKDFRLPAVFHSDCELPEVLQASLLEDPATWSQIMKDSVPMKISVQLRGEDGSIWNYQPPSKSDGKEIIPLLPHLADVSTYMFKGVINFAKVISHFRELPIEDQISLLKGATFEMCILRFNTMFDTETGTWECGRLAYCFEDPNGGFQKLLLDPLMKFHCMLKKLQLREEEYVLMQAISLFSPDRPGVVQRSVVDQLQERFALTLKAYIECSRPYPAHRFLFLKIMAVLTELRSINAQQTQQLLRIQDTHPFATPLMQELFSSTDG
Regarding `CCCC(=O)O[C@]1(C(=O)CO)CC[C@H]2[C@@H]3CCC4=CC(=O)CC[C@]4(C)[C@H]3[C@@H](O)C[C@@]21C`, the max activation was 8.95%.

Consider `CCN1CCC[C@H]1CNC(=O)c1c(O)c(Cl)cc(Cl)c1OC`, for which the max activation was -0.579%.

As to `Nc1nc2c(ncn2COC(CO)CO)c(=O)[nH]1`, the max activation is 0.872%.

Consider `COc1c(N2C[C@@H]3CCCN[C@@H]3C2)c(F)cc2c(=O)c(C(=O)O)cn(C3CC3)c12`, for which the max activation is -3.75%.

The target of another experiment is Nuclear receptor subfamily 1 group I member 2 (Homo sapiens) (UniProt O75469). The experiment in a line: CYP3A4 induction through human pregnane X receptor (PXR) by small molecules, qHTS assay (AID 1346984). Further: nearly all actives have a fitted effect of over 40% in size. The following applies: DPX-2 HepG2 PXR, CYP3A4-luciferin luminescence, 24 h; series mostly up to 46.1 µM; activation: at the top concentration. In a few lines: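 DPX-2 HepG2 cells carrying a PXR response element and CYP3A4-promoter luciferase construct, treated with compounds 24 hr at 37C. Then P450-Glo CYP3A4 Luciferin-IPA substrate (3uM final) for 3 hr at 37C, One-Glo added, luminescence read.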
Sequence of Nuclear receptor subfamily 1 group I member 2 (Homo sapiens) (O75469 whole entry, looked up): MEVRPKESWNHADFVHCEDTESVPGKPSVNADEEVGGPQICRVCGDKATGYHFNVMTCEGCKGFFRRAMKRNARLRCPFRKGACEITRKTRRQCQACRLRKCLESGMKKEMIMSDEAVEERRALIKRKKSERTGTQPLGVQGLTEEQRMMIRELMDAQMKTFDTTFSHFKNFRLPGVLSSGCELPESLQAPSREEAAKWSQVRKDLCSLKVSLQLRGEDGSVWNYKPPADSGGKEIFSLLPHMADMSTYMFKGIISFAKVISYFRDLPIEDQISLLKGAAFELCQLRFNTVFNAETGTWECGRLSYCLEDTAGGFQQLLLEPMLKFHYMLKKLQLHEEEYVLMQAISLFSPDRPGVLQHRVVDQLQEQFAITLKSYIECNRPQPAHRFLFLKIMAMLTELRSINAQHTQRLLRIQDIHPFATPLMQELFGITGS
On to `CCCC(=O)O[C@]1(C(=O)CO)CC[C@H]2[C@@H]3CCC4=CC(=O)CC[C@]4(C)[C@H]3[C@@H](O)C[C@@]21C`, for which the “activation” value is 3.4%.

As to `CCN1CCC[C@H]1CNC(=O)c1c(O)c(Cl)cc(Cl)c1OC`, the “activation” value was -0.318%.

As for `Nc1nc2c(ncn2COC(CO)CO)c(=O)[nH]1`, the “activation” value was 5.58% [at 20.6 µM].

Regarding `COc1c(N2C[C@@H]3CCCN[C@@H]3C2)c(F)cc2c(=O)c(C(=O)O)cn(C3CC3)c12`, the “activation” value was -1.51%.

The target is the same in a further experiment. The experiment in a line: Human pregnane X receptor (PXR) activation by small molecules, qHTS assay (AID 1346985). Further: nearly all actives have a fitted effect of over 40% in size. Particulars: DPX-2 HepG2 CYP3A4-luciferase, 24 h; series mostly up to 38.3 µM; activation: at the top concentration. The method in brief: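 DPX-2 cells (HepG2 co-transfected with a PXR response element and a CYP3A4-promoter luciferase construct) were seeded at 2,000 per well, rested 5 hr at 37C, then exposed to DMSO-dissolved compounds for 24 hr. Activation was read as luciferase luminescence.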
With `CCCC(=O)O[C@]1(C(=O)CO)CC[C@H]2[C@@H]3CCC4=CC(=O)CC[C@]4(C)[C@H]3[C@@H](O)C[C@@]21C`, the “activation” value was -4.72%.

Regarding `Nc1nc2c(ncn2COC(CO)CO)c(=O)[nH]1`, the “activation” value was 6.47% [at 17.1 µM].

As to `COc1c(N2C[C@@H]3CCCN[C@@H]3C2)c(F)cc2c(=O)c(C(=O)O)cn(C3CC3)c12`, the “activation” value is 3.75%.
